Results as given in PubChem BioAssay AID1159580 (chemical genetic matrix, 2015).
“And” between values parts separate entries of the source, which are not always exact repeats. Equal values may be shown once. The whole screen tested about 5,500 compounds, of which about 2,000 (36%) were called active. Roughly 18% stayed inconclusive and do not appear here. No stated cut-off is given here; in the data, active means normalized growth mostly below about 0.91 (no sharp cut-off); inconclusive means no clear call, values can overlap the other calls; inactive means mostly above about 0.92. Some of the results follow.

Assay: chemical genetic growth profiling, strain panel (AID 1159580);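 further: tested at 20 µM; growth read once vehicle control cultures reached saturation at 30 °C; 1 = growth at the plate median or of vehicle wells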
Settings: growth OD

Measured: normalized growth

CC(C)[N+](C)(CCOC(=O)C1c2ccccc2Oc2ccccc21)C(C)C
inactive: S. cerevisiae deletion strains, locus YJR075W, strain HOC1, stronger effect = lower value 1.02 | S. cerevisiae deletion strains, locus YKL009W, strain mrt4, stronger effect = lower value 1.02 | S. cerevisiae deletion strains, locus YKL068W, stronger effect = lower value 1.01 | S. cerevisiae deletion strains, locus YKL085W, strain MDH1 (second series), stronger effect = lower value 1.01 | S. cerevisiae deletion strains, locus YKL085W, strain MDH1, stronger effect = lower value 1.01 | S. cerevisiae deletion strains, locus YKL160W, strain elf1, stronger effect = lower value 1.04 | S. cerevisiae deletion strains, locus YKL190W, strain CNB1, stronger effect = lower value 1.02 | S. cerevisiae deletion strains, locus YKR001C, strain vps1, stronger effect = lower value 1.01 | S. cerevisiae deletion strains, locus YKR026C, strain gcn3, stronger effect = lower value 0.997 | S. cerevisiae deletion strains, locus YKR091W, strain srl3, stronger effect = lower value 0.994 | S. cerevisiae deletion strains, locus YLL001W, strain dnm1, stronger effect = lower value 1.01 | S. cerevisiae deletion strains, locus YLL026W, stronger effect = lower value 1.02 | S. cerevisiae deletion strains, locus YLL041C, strain sdh2, stronger effect = lower value 1 | S. cerevisiae deletion strains, locus YLR027C, strain aat2, stronger effect = lower value 1 | S. cerevisiae deletion strains, locus YLR039C, strain RIC1, stronger effect = lower value 1.05 | S. cerevisiae deletion strains, locus YLR058C, strain SHM2, stronger effect = lower value 1.01 | S. cerevisiae deletion strains, locus YLR102C, strain apc9, stronger effect = lower value 1 | S. cerevisiae deletion strains, locus YLR113W, strain HOG1, stronger effect = lower value 1.02 | S. cerevisiae deletion strains, locus YLR221C, strain rsa3, stronger effect = lower value 0.996 | S. cerevisiae deletion strains, locus YLR258W, strain gsy2, stronger effect = lower value 1.02 | S. cerevisiae deletion strains, locus YLR262C, strain YPT6 (second series), stronger effect = lower value 1 | S. cerevisiae deletion strains, locus YLR262C, strain YPT6, stronger effect = lower value 1.07 | S. cerevisiae deletion strains, locus YLR268W, strain sec22, stronger effect = lower value 1.02 | S. cerevisiae deletion strains, locus YLR320W, strain mms22, stronger effect = lower value 0.985 | S. cerevisiae deletion strains, locus YLR330W, strain CHS5, stronger effect = lower value 1 | S. cerevisiae deletion strains, locus YLR342W, strain FKS1 (second series), stronger effect = lower value 1.02 | S. cerevisiae deletion strains, locus YLR342W, strain FKS1, stronger effect = lower value 1.02 | S. cerevisiae deletion strains, locus YLR357W, strain rsc2, stronger effect = lower value 1.02 | S. cerevisiae deletion strains, locus YLR370C, strain arc18, stronger effect = lower value 1.01 | S. cerevisiae deletion strains, locus YLR371W, strain rom2, stronger effect = lower value 1.01 | S. cerevisiae deletion strains, locus YLR384C, strain iki3, stronger effect = lower value 1.02 | S. cerevisiae deletion strains, locus YLR418C, strain cdc73, stronger effect = lower value 1.02 | S. cerevisiae deletion strains, locus YML016C, strain PPZ1, stronger effect = lower value 1 | S. cerevisiae deletion strains, locus YML032C, strain rad52, stronger effect = lower value 1.01 | S. cerevisiae deletion strains, locus YML120C, strain ndi1, stronger effect = lower value 1.01 | S. cerevisiae deletion strains, locus YML124C, strain tub3, stronger effect = lower value 1.01 | S. cerevisiae deletion strains, locus YMR058W, strain fet3, stronger effect = lower value 1 | S. cerevisiae deletion strains, locus YMR078C, strain ctf18, stronger effect = lower value 1 | S. cerevisiae deletion strains, locus YMR125W, strain sto1, stronger effect = lower value 1 | S. cerevisiae deletion strains, locus YMR129W, stronger effect = lower value 1.01 | S. cerevisiae deletion strains, locus YMR205C, strain PFK2, stronger effect = lower value 0.998 | S. cerevisiae deletion strains, locus YMR223W, strain ubp8, stronger effect = lower value 0.994 | S. cerevisiae deletion strains, locus YMR231W, strain pep5, stronger effect = lower value 1.01 | S. cerevisiae deletion strains, locus YMR307W, strain GAS1, stronger effect = lower value 1.01 and 1.02 | S. cerevisiae deletion strains, locus YNL067W, strain RPL9B, stronger effect = lower value 1.01 | S. cerevisiae deletion strains, locus YNL071W, strain lat1, stronger effect = lower value 1.01 | S. cerevisiae deletion strains, locus YNL128W, strain TEP1, stronger effect = lower value 1.02 | S. cerevisiae deletion strains, locus YNL153C, strain GIM3, stronger effect = lower value 1.01 and 0.989 | S. cerevisiae deletion strains, locus YNL175C, strain NOP13, stronger effect = lower value 1.02 | S. cerevisiae deletion strains, locus YNL183C, strain NPR1, stronger effect = lower value 0.971 | S. cerevisiae deletion strains, locus YNL197C, strain WHI3, stronger effect = lower value 0.999 | S. cerevisiae deletion strains, locus YNL209W, strain ssb2, stronger effect = lower value 1.01 | S. cerevisiae deletion strains, locus YNL224C, strain SQS1, stronger effect = lower value 1 | S. cerevisiae deletion strains, locus YNL233W, strain BNI4, stronger effect = lower value 1.01 | S. cerevisiae deletion strains, locus YNL248C, strain rpa49, stronger effect = lower value 1.04 | S. cerevisiae deletion strains, locus YNL250W, strain rad50, stronger effect = lower value 1.02 | S. cerevisiae deletion strains, locus YNL271C, strain bni1, stronger effect = lower value 1.01 | S. cerevisiae deletion strains, locus YNL298W, strain CLA4, stronger effect = lower value 1.03 | S. cerevisiae deletion strains, locus YNL307C, strain MCK1, stronger effect = lower value 1 | S. cerevisiae deletion strains, locus YNL322C, strain KRE1 (second series), stronger effect = lower value 1.02 | S. cerevisiae deletion strains, locus YNR049C, strain mso1, stronger effect = lower value 1.01 | S. cerevisiae deletion strains, locus YNR052C, strain pop2, stronger effect = lower value 1.01 | S. cerevisiae deletion strains, locus YOL006C, strain TOP1, stronger effect = lower value 1 | S. cerevisiae deletion strains, locus YOL012C, strain htz1 0.959 | S. cerevisiae deletion strains, locus YOL147C, strain pex11, stronger effect = lower value 1.01 | S. cerevisiae deletion strains, locus YOR001W, strain rrp6, stronger effect = lower value 0.976 | S. cerevisiae deletion strains, locus YOR061W, strain CKA2, stronger effect = lower value 1.01 | S. cerevisiae deletion strains, locus YOR069W, strain VPS5, stronger effect = lower value 1 | S. cerevisiae deletion strains, locus YOR070C, strain gyp1, stronger effect = lower value 1.01 | S. cerevisiae deletion strains, locus YOR080W, strain dia2, stronger effect = lower value 1.01 | S. cerevisiae deletion strains, locus YOR083W, strain WHI5 (second series), stronger effect = lower value 1.01 | S. cerevisiae deletion strains, locus YOR083W, strain WHI5, stronger effect = lower value 0.979 | S. cerevisiae deletion strains, locus YOR106W, strain vam3, stronger effect = lower value 1.03 | S. cerevisiae deletion strains, locus YOR136W, strain idh2, stronger effect = lower value 1 | S. cerevisiae deletion strains, locus YOR144C, strain elg1, stronger effect = lower value 1 | S. cerevisiae deletion strains, locus YOR184W, strain ser1, stronger effect = lower value 1.01 | S. cerevisiae deletion strains, locus YOR231W, strain MKK1, stronger effect = lower value 0.991 | S. cerevisiae deletion strains, locus YOR265W, strain rbl2, stronger effect = lower value 1 | S. cerevisiae deletion strains, locus YOR270C, strain vph1, stronger effect = lower value 1.04 | S. cerevisiae deletion strains, locus YOR290C, strain snf2, stronger effect = lower value 1.02 | S. cerevisiae deletion strains, locus YOR316C, strain cot1, stronger effect = lower value 1.01 | S. cerevisiae deletion strains, locus YPL051W, strain arl3, stronger effect = lower value 1.02 | S. cerevisiae deletion strains, locus YPL055C, strain LGE1, stronger effect = lower value 1.01 | S. cerevisiae deletion strains, locus YPL078C, strain atp4, stronger effect = lower value 1.02 | S. cerevisiae deletion strains, locus YPL106C, strain sse1, stronger effect = lower value 1.01 | S. cerevisiae deletion strains, locus YPL240C, strain hsp82, stronger effect = lower value 1.01 | S. cerevisiae deletion strains, locus YPL241C, strain CIN2, stronger effect = lower value 1.01 | S. cerevisiae deletion strains, locus YPL256C, strain CLN2, stronger effect = lower value 1.06 | S. cerevisiae deletion strains, locus YPR119W, strain clb2, stronger effect = lower value 0.996 | S. cerevisiae deletion strains, locus YPR141C, strain kar3, stronger effect = lower value 1.01 | S. cerevisiae deletion strains, locus YPR163C, strain tif3, stronger effect = lower value 1 | S. cerevisiae deletion strains, locus YPR167C, strain met16, stronger effect = lower value 1 | S. cerevisiae deletion strains, strain wtn01, stronger effect = lower value 1.01 | S. cerevisiae strains, strain wild type, stronger effect = lower value 1
